# FLuc inh – blocks Photinus pyralis firefly luciferase activity; 72,000 compounds, 2.2% hits; P08659; Potency, µM (series often up to 57.1 µM), most hits filed as inhibitors; AID 411; purified firefly luciferase, luminescence, 8 min; also: nearly all actives have a fitted effect of over 40% in size
#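 Inhibition of light generation by firefly luciferase from ATP and luciferin was profiled with concentration-response curves per sample, ATP held at 10 uM within the enzyme's linear range. Plates were read by luminescence after an 8-minute ambient incubation.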
# PK Bst – pyruvate kinase (B. stearothermophilus) modulation; purified pyruvate kinase, luminescence ATP production; ribose 5-phosphate activator present at AC10; Potency, µM; 51,000 compounds, 1.2% hits; AID 361; in the data active = potency below about 11 µM; inconclusive = mostly about 12 µM to 25 µM;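 the screen sought inhibitors and activators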
# 15-hLO inh – blocks human 15-lipoxygenase activity; P16050; purified 15hLO-1, xylenol orange hydroperoxide absorbance; Potency, µM (top dose mostly 57.1 µM), hits mostly inhibitors; 74,000 compounds, 1.4% hits; also: nearly all actives have a fitted effect of over 55% in size
#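 Readout: Fe(III)-xylenol orange absorbance, 573-to-405 nm ratio as reaction progress. Enzyme 40 nM purified human 15hLO-1, substrate 50 uM arachidonic acid, 6 min RT after 15 min compound preincubation; Hepes pH 7.5 buffer with Triton X-100.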
# ERK AVP inh – vasopressin-driven ERK pathway inhibition | HEK293-V1b, vasopressin-stimulated pERK AlphaScreen | Potency, µM (titrated, usually from 57.5 µM), actives largely listed as inhibitors | 72,000 compounds, 0.99% hits | AID 995; also: nearly all actives have a fitted effect of over 55% in size
#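 HEK293 cells stably expressing V1b receptor, preincubated 30 min at 37 °C with compound, then stimulated 5 min with 25 nM vasopressin. Phospho-ERK by AlphaScreen SureFire after 5 h RT; normalized to DMSO and vasopressin; AC50 by Hill fit.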
# HSD17B inhib – HSD17B dehydrogenase inhibition | Q99714 | recombinant HSD17B10, NADH fluorescence kinetic | Potency, µM (top dose mostly 57.1 µM), actives largely listed as inhibitors | 75,000 compounds, 7.6% hits;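 also: the protocol describes HADH2 (HSD17B10) and not the HSD17B4 of the title; nearly all actives have a fitted effect of over 70% in size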
#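 His-tagged E. coli-expressed HADH2 at 20 nM in 100 mM Tris-HCl pH 9.0 with 0.01 % Tween-20, preincubated 15 min with compound at room temperature. Reaction with 1 mM NAD+ and 90 uM beta-hydroxybutyryl coenzyme A; NADH fluorescence (360/450 nm) read kinetically over 4 min, last minus first point.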
# HADH2 inhib – inhibitors of human HADH2 dehydrogenase; 73,000 compounds, 3.4% hits; Potency, µM (top dose mostly 57.1 µM), hits mostly inhibitors; Q99714; recombinant HADH2, NADH fluorescence, beta-hydroxybutyryl-CoA; also: nearly all actives have a fitted effect of over 60% in size
# Target sequence (Q99714 whole entry, looked up, one chain of several): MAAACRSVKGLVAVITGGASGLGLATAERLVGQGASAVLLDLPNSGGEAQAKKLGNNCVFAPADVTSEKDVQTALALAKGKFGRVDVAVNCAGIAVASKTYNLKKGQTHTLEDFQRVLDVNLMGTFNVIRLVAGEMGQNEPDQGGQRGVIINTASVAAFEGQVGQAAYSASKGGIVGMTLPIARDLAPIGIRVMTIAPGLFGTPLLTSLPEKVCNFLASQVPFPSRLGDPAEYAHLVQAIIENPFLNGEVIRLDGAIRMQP
#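 NADH fluorescence (ex 360/em 450 nm) read every 30 s for 4 min; activity taken as last-minus-first time point difference. Enzyme 20 nM, NAD+ 1 mM, beta-hydroxybutyryl-CoA 90 uM, pH 9.0 Tris buffer.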
# Numbers stand for hits; . = inactive; ? = inconclusive; / = not tested or not shown; [ ] = dose if it differs, or a comment. Rows were chosen to be rich in hits. Some 11% of all compounds tested hit in one or more screens of this group. Unless noted, calls follow the shape of the dose curve; as a rule, active = well fitted curve in the direction sought with a large enough effect; inconclusive = small, poorly fitted or top-dose-only effect, or another doubt; inactive = no such curve, though single readings can be large; an effect the other way counts as inactive or inconclusive.
SMILES,FLuc inh,PK Bst,15-hLO inh,ERK AVP inh,HSD17B inhib,HADH2 inhib
COc1ccc(Cn2c(N)c(C#N)c3nc4ccccc4nc32)cc1OC,.,.,/,/,/,/
CC(=O)c1ccc(N2CCN(C(=O)c3cc(-c4ccc5c(c4)OCO5)nc4ccccc34)CC2)cc1,7.9µM,/,.,.,?,?
CCCCCn1c(N)c(C#N)c2nc3ccccc3nc21,.,.,.,.,1.6µM,.
COc1ccc2cc(CCNC(=O)CC(C)(C)C)c(=O)[nH]c2c1,.,.,.,.,25µM,.
COc1ccc(OC2C=CC(c3ccccc3)OC2CO)c(C(C)(C)C)c1 (stereo not given),/,/,.[11.4 µM],.[11.5 µM],.[11.4 µM],.[11.4 µM]
CCCCNc1nc(C)nc2c1nc(-c1ccccc1)n2CCCN1CCCCC1C (stereo not given),/,/,.,.,25.1µM,.
O=[N+]([O-])c1ccc(CSc2ncnc3c2ncn3[C@@H]2O[C@@H](CO)[C@@H](O)[C@H]2O)cc1,.,/,.,.,.,.
O=C(O)C/C(=C\c1ccco1)C(=O)O,.[11.4 µM],/,.[11.4 µM],.[11.5 µM],.[11.4 µM],.[11.4 µM]
O=C(c1cc(C(F)(F)F)cc(C(F)(F)F)c1)N1CCC[C@@]2(CCN(Cc3nccs3)C2)C1,.[11.4 µM],/,.,.,.,.
COc1cccc(-c2noc(-c3cccs3)n2)c1,10µM,?,.,.,?,.
O=C1C[C@@H](O)[C@@H](O)[C@H]2[C@@H]3C(=O)N(C4CCCCC4)C(=O)[C@@H]3CC[C@H]12,.[11.4 µM],/,.[11.4 µM],.[11.5 µM],.[11.4 µM],.[11.4 µM]
Cn1cccc1-c1nc2ccc(NC(=O)c3cccs3)cc2[nH]1,.,.,.,20µM,.,.
COc1ncc2ncc(=O)n(CCc3ccccc3)c2n1,.[11.4 µM],/,.,.,.,.
COCCn1c(=O)c(-c2cc(F)cc(F)c2)nc2cnc(Oc3cccc(Cl)c3)nc21,.[11.4 µM],/,.,.,32µM,?
O=C(Nc1ccccc1)N1CC[C@@]2(CCCN(C(=O)c3cccc(F)c3)C2)C1,.[11.4 µM],/,.,.,.,.
O=C(O)CNCCc1ccccc1,.[11.4 µM],/,.[11.4 µM],.[11.5 µM],.[11.4 µM],.[11.4 µM]
c1cncc(CNCc2cccnc2)c1,.[11.4 µM],/,.[11.4 µM],.[11.5 µM],.[11.4 µM],.[11.4 µM]
CCOc1cccc(C=Nc2cc(C)cc(C)c2O)c1O,.,/,10µM,.,4µM,?
C[N+]1(C)C[C@@H](O)C[C@@H]1C(=O)[O-],.,/,.,.,.,.
COc1ccc(CCn2c(N)c(C#N)c3nc4ccccc4nc32)cc1OC,.,.,?,.,32µM,?
c1csc(CNc2cc(-c3ccoc3)ncn2)c1,.[2.29 µM],/,.,.,.,.
Cc1cc(N2CCOCC2)nc2cc(O)ccc12,.,/,?,/,20µM,25µM
CCCCN(c1ccccc1)c1ncnc2c1cnn2C,.[11.4 µM],/,.[11.4 µM],.[11.5 µM],.[11.4 µM],.[11.4 µM]
CCN1C(C)=C(C(=O)OC)C(c2ccccc2)N2C(=O)[C@@]3(C(=O)OC)O[C@@]12C1C(=O)CCCC13 (stereo not given in full),/,/,.[11.4 µM],.[11.5 µM],.[11.4 µM],.[11.4 µM]
Cc1nc2c(C(=O)N3CCCCC3)cnn2c(C)c1Cc1ccccc1F,.,/,.,.,32µM,.
SMILES,FLuc inh,PK Bst,15-hLO inh,ERK AVP inh,HSD17B inhib,HADH2 inhib
COc1ccc(CCNC(=O)c2cc3c(=O)n4cccc(C)c4nc3n(Cc3ccncc3)c2=N)cc1,.,.,.,.,31.6µM,.
C=C1C=C(Br)C2(OCCCO2)[C@H]2OC12 (stereo not given in full),.[11.4 µM],/,.[11.4 µM],.[11.5 µM],.[11.4 µM],.[11.4 µM]
O=C(N/N=C/c1ccc(O)cc1O)c1cc(-c2ccccc2)n[nH]1,/,/,.,/,.,?
COc1ccccc1OC[C@H](O)CN1CCN(CC(=O)Nc2c(C)cccc2C)CC1,.,/,.,.,.,.
NS(=O)(=O)c1ccc(N=Nc2nc3[nH]cnc(=S)c3[nH]2)cc1,.[11.4 µM],/,?,.[11.5 µM],3.16µM,?
O=S(=O)(c1ccc(F)cc1)N1CCN(c2ncnc3c2cnn3-c2ccccc2)CC1,.,.,.,.,25µM,.
CCOc1ccc2nc(SC(C)C(N)=O)[nH]c2c1 (stereo not given),.,.,.,.,.,.
COc1ccc(OC2C(O)COC2/C=C/C#Cc2ccccc2)cc1 (stereo not given),/,/,.[11.4 µM],.[11.5 µM],.[11.4 µM],.[11.4 µM]
N#CCCN1CCN(C(=S)c2ccc(-c3cc(Cl)ccc3Cl)o2)CC1,.,.,?,.,.,?
CC1=C(C(=O)OC(C)C)C(c2cccs2)C2=C(CCCC2=O)N1 (stereo not given),/,/,.,/,?,.
CC(C)CO/N=C1/C[C@@H](O)[C@@H](O)[C@@H]2[C@@H]3C(=O)N(C(C)(C)C)C(=O)[C@H]3CC[C@@H]12,.[11.4 µM],/,.[11.4 µM],.[11.5 µM],.[11.4 µM],.[11.4 µM]
CC(C)C[C@@H](CC(=O)N[C@@H](CCC(=O)O)CC(=O)O)NC(=O)[C@@H]1CCCC[C@H]1NC(=O)C[C@H](CCCN)NC(=O)C[C@H](Cc1ccccc1)NC(=O)[C@@H]1CCCC[C@H]1N,/,/,/,/,/,.
CN1CCC[C@H](C(=O)OCC(=O)[C@]2(O)CC[C@@H]3[C@H]4CCC5=CC(=O)CC[C@@]5(C)[C@H]4[C@@H](O)C[C@]32C)C1,.[11.4 µM],/,.[11.4 µM],.[11.5 µM],.[11.4 µM],.[11.4 µM]
COc1ccc(-n2c(=O)c(-c3cccs3)nc3cnc(OC)nc32)cc1,.[11.4 µM],/,.,.,?,.
O=c1oc2c3c4c(cc2s1)CCCN4CCC3,.,/,?,?,?,2.5µM
CCCC(=O)Nc1nnc(-c2cccc(OCC)c2)s1,.,.,.,.,20µM,.
O=C(CSc1nnc(-c2ccc(Cl)cc2)n1Cc1ccco1)Nc1ccc2c(c1)OCCO2,.,.,.,.,20µM,.
CO[C@@H]1/C=C\CC(=O)N2CCC[C@@H]2C(=O)OC[C@H](C)C(=O)OC[C@H]1C,.[11.4 µM],/,.[11.4 µM],.[11.5 µM],.[11.4 µM],.[11.4 µM]
C#CC(C)OC(=O)c1nnc2c3ccccc3n(COC)c2n1 (stereo not given),/,/,.[11.4 µM],.[11.5 µM],.[11.4 µM],.[11.4 µM]
NS(=O)(=O)c1ccc(N=Nc2nc3[nH]c(=O)[nH]c(=O)c3[nH]2)cc1,.[11.4 µM],/,?,.[11.5 µM],3.98µM,.[11.4 µM]
C=CCn1c(SCC(=O)N2CCOCC2)nc2sc3c(c2c1=O)CCCC3,.,.,.,?,.,.
Cc1ccc2nc3c(cc(C#N)c(=N)n3CC3CCCO3)c(=O)n2c1 (stereo not given),.,.,.,.,3.2µM,.

# Source: PubChem BioAssay
